Consider 40 molecules from PubChem BioAssay (NCATS).

Results filed as inconclusive are left out. Unmarked numbers belong to inactive results. Calls of active or inactive are those of the source. The call rests on the fitted dose curve; in most records, active means well fitted cell-killing curve with a large enough effect; inconclusive means small, poorly fitted or top-dose-only effect; inactive means flat fitted curve, though single readings scatter.

The first test can be described thus: Cellular viability qHTS for adrenocortical cancer (ACC) cell line SW-13 (AID 1963989).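 Further: cells grown in serum-free medium with ITS supplement; on the % scale 0 is the no-effect control and ±100 the full control effect; nearly all actives have a fitted effect of over 65% in size.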 The conditions noted are these: SW-13 ACC cells viability, CellTiter-Glo, 48 h; activity (max response): hits give low values. The procedure, abridged: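 Viability was read as CellTiter-Glo luminescence after 48 h compound treatment (up to 46 uM final) of SW-13 cells grown serum-free; titration curves were fit with a four-parameter logistic model to give IC50 and efficacy.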
For orientation: In qHTS, concentration-response curves come from the screen itself.
On to `C/C(=C1\CCOC(=O)S1)N(C=O)Cc1cnc(C)nc1N`, for which the activity (max response) was -4.19%. On to `COc1c(C)cc(NC(=O)c2nn(Cc3ccc(F)cc3)c3c2CN(C(=O)c2ccc[nH]2)C[C@]3(C)C(N)=O)cc1C`, for which the activity (max response) was -5.75%. As for `O=C(O)c1ccccc1-c1ccc(/C=c2\sc3nc4cc(Br)cnc4n3c2=O)o1`, the activity (max response) was -2.9%.

The next test is described as follows: Cellular viability qHTS for adrenocortical cancer (ACC) cell line NCI-H295R (AID 1963990). Further: nearly all actives have a fitted effect of over 60% in size. Further: potency means the concentration at half of the fitted maximal effect.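 On activity change, negative = viability loss: 0% = DMSO only wells and -100% = full killing with cytotoxic reference compound.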 The conditions noted are these: CellTiter-Glo ATP luminescence, 48 h; series mostly up to 46.1 µM; activity change, negative = viability loss: at the top concentration. The procedure, abridged: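 CellTiter-Glo ATP luminescence, read 48 h after compound addition, measured viability of NCI-H295R adrenocortical cells grown serum-free with ITS. Final concentrations spanned up to 46 uM. Data normalized to DMSO and doxorubicin, fitted for IC50 and maximal response.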
Take `CCCCc1nc(Cl)c(CO)n1Cc1ccc(-c2ccccc2-c2nn[nH]n2)cc1`: the “activity change, negative = viability loss” value is -26.1%.

For `COc1ccc([C@@H](O)[C@@H](C)Oc2ccc([C@H]3O[C@H](c4ccc(O[C@H](C)[C@H](O)c5ccc(OC)c(OC)c5)c(OC)c4)[C@H](C)[C@H]3C)cc2OC)cc1OC`, the Potency is 1.78 µM (active).

In the case of `CC(=O)Oc1ccc(C(=C2CCCCC2)c2ccc(OC(C)=O)cc2)cc1`, the “activity change, negative = viability loss” value is -29.6%. Still for that read-out and setting: as for `CC(=O)Nc1ccc(S(=O)(=O)Nc2ccc([N+](=O)[O-])cc2)cc1`, the figure is -8.53%.

For the molecule `COc1ccc(CCN(C)CCCC(C#N)(c2ccc(OC)c(OC)c2)C(C)C)cc1OC` (stereo not drawn), the Potency entry was “inactive”. With `C[C@]12CC[C@H](O)CC1=CC[C@@H]1[C@@H]2CC[C@]2(C)C(c3cccnc3)=CC[C@@H]12`, the “activity change, negative = viability loss” value is -11.7% [at 20 µM]. In the case of `COc1cccc(-c2c(C)n(Cc3c(F)cccc3C(F)(F)F)c(=O)n(C[C@H](NCCCC(=O)O)c3ccccc3)c2=O)c1F`, the Potency entry is “inactive”. Regarding `O=C(O)CCNc1cc(N2CCc3ccccc3CC2)nc(-c2cccnc2)n1`, the “activity change, negative = viability loss” value was -9.8%. The same measure, in the same setting: as for `COc1cc(-c2cn(C)c(=O)c3cnccc23)c(OC)cc1CN(C)C`, the figure is -3.59%. Regarding `CCCN1C[C@H](CSC)C[C@@H]2c3cccc4[nH]cc(c34)C[C@H]21`, the “activity change, negative = viability loss” value is -16.6%. `O=C(O)Cc1ccc(CCNS(=O)(=O)c2ccc(Cl)cc2)cc1`: the “activity change, negative = viability loss” value was -24.2%. On the same count and under the same terms, for `N[C@H](C(=O)O)c1ccc(O)cc1` the value was 15.6% [at 20 µM]; for `CCc1c(-c2ccccc2C)nc2c(C#N)c[nH]n2c1=O`, -32.4%; for `Cc1nc2ccccn2c(=O)c1CCN1CCC(C(=O)c2ccc(F)cc2)CC1`, -8%. Still for that read-out and setting: as for `CC(C)N(CCCNC(=O)Nc1ccc(C(C)(C)C)cc1)C[C@H]1O[C@@H](n2ccc3c(N)ncnc32)[C@H](O)[C@@H]1O`, the figure is 4.66%; as for `OCCOCCN1CCN(C2=Nc3ccccc3Sc3ccccc32)CC1`, -17.4%. Turning to `OC(C#CCN1CCCC1)(c1ccccc1)c1ccccc1`, the “activity change, negative = viability loss” value was 0.899%. As for `Nc1nc(Nc2ccc3c(c2)CC[C@@H](N2CCCC2)CC3)nn1-c1cc2c(nn1)-c1ccccc1CCC2`, the Potency was 10 µM (active).

For the molecule `Cc1ncc([N+](=O)[O-])n1CC(O)CCl` (stereo not drawn), the “activity change, negative = viability loss” value is -0.619%. Still for that read-out and setting: for `O=C(CCNC(=O)c1ccc(OC(F)(F)F)cc1)N[C@@H]1CCCc2ccccc21` the value was -14.1%; for `Cc1cc(O)cc(C)c1Cl`, -18.2%. For `O=C([C@@H](Cc1cccc(C(F)(F)F)c1)NS(=O)(=O)c1cc(F)c2c(c1)CCNC2)N1CCCC1`, the “activity change, negative = viability loss” value was -15.4%. Same read-out and setting: for `Cc1ccc(NS(=O)(=O)c2ccc3c(c2)C2C=CCC2C(c2ccc(C(=O)O)cc2)N3)cc1C` (stereo not drawn) the value was -0.155%; for `CC(C)[N+](C)(CCOC(=O)C1c2ccccc2Oc2ccccc21)C(C)C`, -20.5%. Still for that read-out and setting: as for `COc1ccc(Cl)cc1-c1cc(=O)[nH]c(=S)n1CC(N)=O`, the figure is -5.69%; as for `NS(=O)(=O)c1cc(C(=O)NN2C[C@H]3[C@H]4CCC(C4)[C@H]3C2)ccc1Cl`, 29.1%; as for `CS(=O)(=O)c1ccc(-c2cnc(NCc3ccco3)n3cnnc23)cc1`, -7.63%.

As for `COCCOC(=O)C1=C(C)NC(C)=C(C(=O)OC(C)C)C1c1cccc([N+](=O)[O-])c1` (stereo not drawn), the “activity change, negative = viability loss” value is -6.56%. Turning to `Cc1cc(Nc2cc(N3CCN(C)CC3)nc(/C=C/c3ccccc3)n2)n[nH]1`, the Potency is 10 µM (active). Turning to `CCOC(=O)C(C#N)=C(c1ccccc1)c1ccccc1`, the “activity change, negative = viability loss” value was -20.5%.

`CC(Oc1c(Cl)cccc1Cl)C1=NCCN1` (stereo not drawn): the “activity change, negative = viability loss” value was -22.6%. Same read-out and setting: for `O=C(CCCc1ccc2cccnc2n1)NCc1cc(-c2ccc(F)c(C(F)(F)F)c2)no1` the value was -2.85%.

Regarding `O=c1cc(N2CCOCC2)oc2c(-c3ccc4c(c3)OCCO4)csc12`, the Potency was 2.51 µM (active). On the same count and under the same terms, as for `O=C1NC(=O)/C(=C/c2ccc(-c3ccc(F)cc3O)o2)S1`, the figure is 25.1 µM (active).

For the molecule `CCS(=O)(=O)N1CCC(C(C)n2c(C)c(C(=O)NCc3c(OC)cc(C)[nH]c3=O)c3ccccc32)CC1` (stereo not drawn), the “activity change, negative = viability loss” value was 2.65%. On the same count and under the same terms, as for `N[C@H](Cc1c[nH]c2ccccc12)C(=O)O`, the figure is -26.5%. Consider `O=[N+]([O-])c1nccn1CO[C@@H](CO)[C@H](O)CO`, for which the “activity change, negative = viability loss” value was -21.7%.

Regarding `C/C(=C1\CCOC(=O)S1)N(C=O)Cc1cnc(C)nc1N`, the “activity change, negative = viability loss” value is -28.3%. On to `COc1c(C)cc(NC(=O)c2nn(Cc3ccc(F)cc3)c3c2CN(C(=O)c2ccc[nH]2)C[C@]3(C)C(N)=O)cc1C`, for which the “activity change, negative = viability loss” value was 7.84% [at 15.4 µM].

Consider `O=C(O)c1ccccc1-c1ccc(/C=c2\sc3nc4cc(Br)cnc4n3c2=O)o1`, for which the “activity change, negative = viability loss” value was -12.9% [at 20 µM].
